These results are taken from PubChem BioAssay AID651821 (The Scripps Research Institute Molecular Screening Center, 2012).

Hit rate of the full screen: of about 370,000 compounds, about 4,700 (1.3%) were called active. This excerpt belongs to a sample that is enriched for actives. Unmarked numbers belong to inactive results.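 Rule for the calls: active = inhibition above the plate cutoff, the mean of all test compounds on that plate plus 3 SD (cut at about 35% in these data); inactive = the rest.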

A short description of the test: small molecules binding CAG repeat RNA – biochemical, fluorescence, primary screen (AID 651821).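 Note: 0% = DMSO alone and 100% = 100 µM mitoxantrone as full dye displacement; higher means more dye released from RNA so lower well fluorescence.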 Conditions: r(CAG) RNA repeat, TO-PRO-1 dye displacement fluorescence; at 3 µM; active compounds read high.
For `O=C(O)c1ccc(/C=C2\SC(=S)N(NC(=O)c3ccc(Br)cc3)C2=O)cc1`, the inhibition was 34.9% (active). Consider `Cc1ccc(NC(=O)c2cc(C)nn2-c2ccccc2)c(C)c1`, for which the inhibition is 2.01%. For the compound `COC(=O)c1cccc(NC(=O)CSc2nc(C)cc(=O)[nH]2)c1`, the inhibition was 6.31%. With `CC(=O)OC1CCC2(C)C(=CCC3C4CC(=O)N(O)C(=O)C4(C)CCC32)C1` (stereo unspecified), the inhibition was 5.82%.

On to `CC(=O)N1CCc2cc(S(=O)(=O)NCCC(=O)N3CCCC3)ccc21`, for which the inhibition is 0.89%. Turning to `CCN1C(=O)N[C@@H]2C[C@H](C(=O)N3CCCC3)[C@H](C)[C@H](c3ccccc3)C[C@@H]21`, the inhibition is 1.47%.

Regarding `COc1cc(C2CC(=O)N3CN(Cc4ccccc4)CSC3=C2C#N)ccc1OCc1ccccc1` (stereo unspecified), the inhibition is 51.3% (active). Regarding `COc1ccc(C(=O)OCCN(C)C2CN(Cc3cn(Cc4cccc(C)c4)nn3)S(=O)(=O)C2)cc1OC` (stereo unspecified), the inhibition was 0.03%. Consider `CCC(C)C(N=C1NS(=O)(=O)c2ccccc21)C(=O)N1CCC(C)CC1` (stereo unspecified), for which the inhibition is -5.03%. With `CC(C)Nc1nnc(SCC(=O)c2c[nH]c3ccccc23)s1` the figure was 3.39%; with `CCOC(=O)C1Sc2[nH]c(=O)sc2C(c2ccc(Cl)cc2)C1C(=O)OCC` (stereo unspecified), 24.3%; with `Cc1ccc(N(CCC(=O)O)S(=O)(=O)c2cccc(C(F)(F)F)c2)cc1`, 5.06%.

As to `Cc1ccnc(NS(=O)(=O)c2ccc(NC(=O)c3oc4ccc(F)cc4c3C)cc2)n1`, the inhibition was 33.3%. `Clc1ccc(-n2c(SC/C=C/c3ccccc3)nnc2-c2ccco2)cc1`: the inhibition was 2.56%. `CC(=O)OCCN1CCCC12CCC(c1ccccc1)CC2` (stereo unspecified): the inhibition is 2.02%. On to `CCCCCCC(=O)Nc1nc(C)c(-c2csc(Nc3cccc(OC)c3)n2)s1`, for which the inhibition is 28.5%. As to `Cc1c(Cl)c([N+](=O)[O-])nn1Cc1ccc(C(=O)N/N=C\c2cc(Cl)ccc2O)o1`, the inhibition is 7.06%.

As for `COc1ccc(Br)c2c1C(=O)CC2`, the inhibition is -1.62%.

As to `CCN(CC)Cc1c(C(=O)OC)nnn1-c1nonc1N`, the inhibition is -2.7%.

As for `CN1CCN(S(=O)(=O)c2cccc(C(=O)Nc3sccc3C#N)c2)CC1`, the inhibition was 44.6% (active). `Cc1ccc(-c2nn(-c3ccccc3)cc2/C=C2\SC(=S)N(CCCCCC(=O)O)C2=O)o1`: the inhibition was 48.8% (active).

`CC(C)NC(=O)c1ccc(Sc2ccccc2)c([N+](=O)[O-])c1`: the inhibition was -3.38%.

With `COc1ccnc(NC(=S)N2CCN(c3ncc(C(F)(F)F)cc3Cl)CC2)c1`, the inhibition is 2.94%. As for `COc1cc(NC(=O)c2ccccc2NS(=O)(=O)c2ccc(Cl)s2)cc(OC)c1`, the inhibition was 84.6% (active). As for `Cc1ccc(C(C)C)c(OCCSc2nc3ccccc3n2CC(=O)O)c1`, the inhibition is 40.7% (active). On to `COC(=O)C1=C(C)N(Cc2ccccc2C(F)(F)F)C(=NCc2ccc(OC)cc2)NC1c1cccc(C(F)(F)F)c1` (stereo unspecified), for which the inhibition is 1.76%. Consider `CC1CCCN(c2cccc3c2S(=O)(=O)N(Cc2ccc(F)cc2)[C@@H](C)[C@H](c2ccccc2)O3)C1` (stereo partly specified), for which the inhibition was 1.44%. With `Cc1ccc(S(=O)(=O)N/N=C(\c2ccccc2)C2CC2)cc1` the figure was -0.89%; with `CCCCOCCCNC(=O)C[C@H]1C[C@@]2(C(=O)OC)C(=C[C@H](COCc3ccccc3)O[C@@H]2C)N(Cc2cccc3ccccc23)C1=O`, 4.81%; with `O=C(CSc1nc2c(c(=O)[nH]1)CCCC2)N1CCCCC1`, 3.54%. In the case of `COc1ccc(Br)cc1/C=N/Nc1ccc(S(=O)(=O)Nc2ccccc2C(=O)O)cc1[N+](=O)[O-]`, the inhibition is 70.1% (active). Consider `Cc1ccc(NC(=O)Nc2nnc(-c3ccncc3)s2)cc1`, for which the inhibition is 56.5% (active). As to `CCOc1ccc(NC(=O)CSc2nc3ccccc3c(=O)n2Cc2cccs2)cc1`, the inhibition was 1.43%.

For `O=C(COC(=O)CSc1nnc(-c2ccc(Cl)cc2)o1)Nc1cc(Cl)cc(Cl)c1`, the inhibition was 3.94%. `O=C(NCc1ccccc1)[C@H]1CCCN1C(=O)[C@@H]1CCCN1C(=O)c1ccc(Cl)cc1Cl`: the inhibition was 1.95%. With `CC(C)(C)OC(=O)NCCc1ccccc1/C=C/S(=O)(=O)NCc1ccc(F)cc1` the figure was 3.67%; with `CC(=O)N1CCCN(C2=Nc3ccccc3Sc3ccccc32)CC1`, -1.49%; with `COc1ccc(/C=C/C(=O)c2ccc(NS(=O)(=O)c3ccc(C)cc3)cc2)cc1O`, 43% (active). On to `O=C(NNC(=S)NCCCN1CCOCC1)c1ccncc1`, for which the inhibition is -0.42%.

As for `CCCOc1ccc(Cn2c(O)cc(=O)[nH]c2=O)cc1`, the inhibition was 37.6% (active). On to `COc1ccc(-n2c(SCC(=O)Nc3ccc4c(c3)OCCO4)nnc2-c2ccc(Cl)cc2)cc1`, for which the inhibition was 6.74%. On to `C[C@@H]1ON(C)[C@H]2C[C@H]3c4[nH]c5cccc(-c6ccc7c(c6)OCO7)c5c4CCN3C[C@@H]12`, for which the inhibition is 6.14%. The same measure for `CC(C)NC(=O)/C(C#N)=C\c1ccc(N(C)C)c(Br)c1`: -7.35%. Consider `CCn1cc(C(=O)N2CCN(C3CCCCC3)CC2)c2cc(OC)c(OC)cc2c1=O`, for which the inhibition was -10.2%. As for `CCCCCNC(=O)C(c1ccc(OC)cc1)n1c(=O)c(-c2ccccc2)nc2ccccc21` (stereo unspecified), the inhibition is 7.62%. With `COc1ccc(C2C(C#N)=C(N)Oc3n[nH]c(C)c32)cc1CN1CCN(c2ccc(F)cc2)CC1` (stereo unspecified) the figure was 0.94%. `NS(=O)(=O)c1ccc(NC(=S)NNC(=O)c2cccs2)cc1`: the inhibition was -2.42%. As for `O=C(CSc1nc2ccccc2s1)NN=Cc1ccc(O)cc1O`, the inhibition was 11%. Turning to `O=S(=O)(NCCc1ccc(Cl)cc1)c1cccs1`, the inhibition is -4.34%. For the compound `CC1(C(=O)NS(=O)(=O)Cc2cccc(Cl)c2)CCN1C(=O)Cc1ccc(Cl)cc1Cl` (stereo unspecified), the inhibition is 42.9% (active). Take `Cc1cc(C)c(C#N)c(SCc2ccc3c(c2)OCO3)n1`: the inhibition is 4%. `O=C1C2C3C=CC(C3)C2C(=O)N1c1ccc(S(=O)(=O)Nc2nccs2)cc1` (stereo unspecified): the inhibition is 0.76%. Regarding `CC(C)CNC(=O)OCc1cn(Cc2ccc(F)cc2)nn1`, the inhibition is 0.38%. As for `C=CCN1C(=O)[C@@H](CC(=O)N2CCN(C(=O)c3ccco3)CC2)[C@]2(C(=O)OC)CCCCC=C12`, the inhibition was 7.73%. The same measure for `CCOC(=O)c1cc2cc(-c3c(C(=O)OCC)oc4cc(O)cc(O)c4c3=O)ccc2o1`: 42.5% (active); for `CCN1C(=O)[C@@H]2[C@@H]3CN(S(=O)(=O)c4ccccc4C)[C@@H](c4ccc(Cl)cc4)[C@@H]3C(=O)C[C@@H]2C1=O`: 8.04%. With `Cc1ccc(NC(=O)Nc2cc(C)nn2-c2ccccc2)cc1`, the inhibition was 0.22%.

Turning to `C#CCNC(=O)C[C@H]1C[C@@]2(C(=O)OC)C(=C[C@H](C(C)C)O[C@@H]2C2CC2)N(Cc2ccco2)C1=O`, the inhibition was -0.82%. The same measure for `COc1cccc2sc(NNC(=O)c3nc4ccccc4s3)nc12`: 62.5% (active). For `Cc1cccc(OCC(=O)Nc2ccc(C(=O)O)cc2NC(=O)COc2cccc(C)c2)c1`, the inhibition is 50.5% (active). With `COC(=O)[C@]12C[C@H](CC(=O)NCCc3ccccc3OC)C(=O)N(Cc3ccco3)C1=C[C@H](C(C)C)O[C@@H]2C1CC1` the figure was 3.46%. The same measure for `COc1ccc(NC(=O)CSCc2ccc([N+](=O)[O-])cc2)cc1OC`: -1.63%; for `CCOc1ccccc1Nc1nnc(SCc2ccc(C(=O)OC)o2)s1`: 0.96%. Take `Cc1ccc(Cn2cc(CN3[C@@H](C)COc4cc(Br)ccc4S3(=O)=O)nn2)cc1`: the inhibition was 3.68%. For `O=C(NC1CCC1)c1ccc(C#CC2CC2)cn1`, the inhibition was 4.07%. With `COc1cc(=O)[nH]c(=O)n1C(=O)Cc1ccccc1`, the inhibition was 5.86%. Consider `COCCNC(=O)c1ccc2nc(Cc3ccc(OC)c(OC)c3)oc2c1`, for which the inhibition is -4.89%. `Cc1cc(NS(=O)(=O)c2ccc(NC(=S)NC(=O)c3ccc(F)cc3Cl)cc2)no1`: the inhibition was 33.1%.

Regarding `O=C(Nc1ccc2ccccc2c1)Nc1ccc2snnc2c1`, the inhibition is 47.6% (active). Turning to `CCc1cccc(C)c1N(C(=O)Cn1c(CO)nc2ccccc21)C(C)COC` (stereo unspecified), the inhibition is -9.89%. On to `Cc1ccc(S(=O)(=O)NC(=O)COc2ccccc2C)cc1`, for which the inhibition was 1.07%. Take `CCOC(=O)[C@]12CCCC=C1N(CCCOC)C(=O)[C@@H]2CC(=O)N1CCOCC1`: the inhibition was 0.28%.

For the compound `Fc1cccc(Cc2c(-c3ccc(Cl)cc3)nc3ccc(Cl)cn23)c1`, the inhibition was 20.9%.

In the case of `COc1ccc(CCNC(=O)CSc2nc3c([nH]2)c(=O)n(C)c(=O)n3C)cc1`, the inhibition was 1.31%. The same measure for `O=C(CCS(=O)(=O)c1ccccc1)Nc1ccc(Cl)c(Cl)c1`: 5.15%. As to `N#Cc1c(-c2ccc(F)cc2)cc(C2CC2)nc1SCC(=O)c1cccs1`, the inhibition was 1.58%. On to `O=C(O)c1ccc(NN=CC2=C(N3CCOCC3)/C(=C/c3ccccc3)CC2)cc1`, for which the inhibition is 48.1% (active).

`COc1ccccc1CSc1ncc(-c2ccc([N+](=O)[O-])cc2)[nH]1`: the inhibition was 6.09%.

`C/C(=N\NC(=O)c1ccc(NS(=O)(=O)c2cccs2)cc1)c1ccc2ccccc2c1`: the inhibition was 19.2%.

As to `Nc1nc2c(ncn2[C@@H]2O[C@H](C(=O)N[C@@H](Cc3ccccc3)C(=O)NCc3ccccc3)[C@@H](O)[C@H]2O)c(=O)[nH]1`, the inhibition was 3.57%. With `COC(=O)c1cc2c(c3c4ccccc4n(S(=O)(=O)c4cccc(C)c4)c13)C(=O)N(Cc1ccccc1)C2` the figure was 15.1%.
